Screens from PubChem.
GALK inh: galactokinase (human) inhibition | P51570 | Purified GALK, Kinase-Glo residual ATP luminescence | Potency, µM (series often up to 57.5 µM), without a hit: at the highest dose activity change, negative = inhibition, most hits filed as inhibitors | 0.007% of 270,000 active | AID 1868; note: potency is the fitted concentration of half-maximal effect
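5 nM enzyme, 35 uM ATP, 100 uM galactose, 20 mM HEPES pH8.0, 5 mM MgCl2; 1 h RT; residual ATP by Kinase-Glo Plus luminescence, qHTS format.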
rTrxR1 inhibitor: blocks rat thioredoxin reductase 1; recombinant rTrxR1, NADPH fluorescence consumption, selenite substrate; O89049; Potency, µM (doses to about 114 µM), for the others: top-dose activity change, negative = inhibition, most hits filed as inhibitors; 1% of 390,000 active; note: potency is the fitted concentration of half-maximal effect; nearly all actives have a fitted effect of over 65% in size
Target sequence (O89049 whole entry, looked up): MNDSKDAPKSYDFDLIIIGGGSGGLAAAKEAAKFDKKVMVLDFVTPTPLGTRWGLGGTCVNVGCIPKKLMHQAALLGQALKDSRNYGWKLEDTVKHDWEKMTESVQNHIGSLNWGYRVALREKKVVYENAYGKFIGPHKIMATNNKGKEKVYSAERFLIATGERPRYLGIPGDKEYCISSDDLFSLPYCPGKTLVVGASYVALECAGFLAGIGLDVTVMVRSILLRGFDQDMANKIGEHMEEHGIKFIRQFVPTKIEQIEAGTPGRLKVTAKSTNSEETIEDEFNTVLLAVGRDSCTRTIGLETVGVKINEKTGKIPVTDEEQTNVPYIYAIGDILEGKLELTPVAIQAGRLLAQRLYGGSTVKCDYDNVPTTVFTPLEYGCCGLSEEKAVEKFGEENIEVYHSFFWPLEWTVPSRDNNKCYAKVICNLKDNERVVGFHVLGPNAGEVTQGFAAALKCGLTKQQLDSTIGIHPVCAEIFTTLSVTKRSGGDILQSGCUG
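Rat TrxR1 (90 nM in the dispensed reagent) was pre-reduced with 400 uM NADPH for 5 min at room temperature, then incubated with compound for 15 min. After 400 uM selenite was added, NADPH fluorescence (Ex 340/Em 450 nm) was followed for 8 min.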
RORgamma inh: ROR gamma (mouse) transcription inhibition. P51450. Drosophila S2 Gal4-RORgamma UAS-luciferase reporter, 20 h. Potency, µM (top dose mostly 53.6 µM), for the others: top-dose activity change, negative = inhibition, most hits filed as inhibitors. 5.4% of 310,000 active. AID 2551; note: potency is the fitted concentration of half-maximal effect; nearly all actives have a fitted effect of over 60% in size
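Luminescence from a UAS-regulated Photinus luciferase reporter in stably transfected Drosophila Schneider cells is measured; decreased signal marks ROR gamma inhibition. Fusion expression is induced by 700 uM copper sulfate for 20 hr.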
FBPA coupling cs: counter-screen for Giardia aldolase inhibitors: coupling enzyme system; AID 2472; coupling enzyme system counterscreen, AmpLite Red fluorescence; 0.67% of 290,000 active; activity change, negative = inhibition, % at 58.2 µM, hits read low; in the data active = activity change below about -30%
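Activity here indicates interference with the coupling reaction, not aldolase inhibition. Compounds at 57.5 uM final met coupling enzymes for 10 min at RT; substrate and AmpLite Red detection followed, with a 525/598 nm fluorescence read after 20 min.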
VP16 counter: Gal4-VP16 reporter inhibition counter-screen; Potency, µM (top dose mostly 53.6 µM), for the others: top-dose activity, negative = inhibition, actives largely listed as inhibitors; Drosophila S2 Gal4-VP16 UAS-luciferase, luminescence, 20 h; 3.5% of 310,000 active;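 note: Gal4-VP16 expression switched on by copper sulfate through the metallothionein promoter; potency is the fitted concentration of half-maximal effect; nearly all actives have a fitted effect of over 50% in size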
TrxR1 substrate: is turned over as a substrate by rat TrxR1 | purified TrxR1 substrate turnover, NADPH consumption readout | Potency, µM (highest dose often 114 µM), without a hit: top-dose activity change, negative = substrate turnover | 0.01% of 390,000 active; note: potency is the fitted concentration of half-maximal effect; nearly all actives have a fitted effect of over 50% in size
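Rat TrxR1, dispensed at 90 nM, was prereduced with 400 uM NADPH (final) for 5 min at ~22 deg C, then incubated with compound 15 min before 400 uM selenite. A first-read NADPH fluorescence drop versus no-compound background flagged substrates.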
* = called active by the depositor; u = inconclusive; x = not tested or not shown; [ ] = dose if it differs, or a comment. Most compounds without a hit are left out; they make up all but 5.9% or so of the library. Unless noted, calls come from the whole dose curve; as a rule, active = well fitted curve in the direction sought with a large enough effect; inconclusive = small, poorly fitted or top-dose-only effect, or another doubt; inactive = no such curve, though single readings can be large; an effect the other way counts as inactive or inconclusive. % is set by controls: 0 for no effect and ±100 for the full control effect.

SMILES	GALK inh	rTrxR1 inhibitor	RORgamma inh	FBPA coupling cs	VP16 counter	TrxR1 substrate
CC(=O)c1c(C)[nH]c(C(=O)Nc2ccc(C)cn2)c1C	2%	2%[57.1 µM]	2µM*	0	u	7%[57.1 µM]
CCn1c(Cc2ccccc2)nnc1SCC(=O)N1CCCC1=O	-1%	1%	x	2	x	-5%
C=CC1=C2C=C(C3CC3)N(C3CCCCC3)C=C2C(=O)C(C)(OC(=O)c2ccco2)C1=O (stereo not drawn)	x	x	x	-43*	x	x
COc1cccc(/C=N/n2c(COc3ccccc3)n[nH]c2=S)c1O	-4%	-11%	13µM*	0	u	-5%
Cc1ccsc1/C=N/NC(=S)NCc1ccccc1	-2%	5%[57.1 µM]	0.022µM*	1	-76%	2%[57.1 µM]
Cc1csc(NC(=O)CSc2nnc(CCNC(=O)c3ccc(Cl)c(Cl)c3)n2C)n1	3%	7%	13%	3	-1%	-2%
O=C(Nc1ccc(Br)cc1F)c1ccc2c(c1)OCCO2	1%	13%	7.9µM*	1	u	8%
COc1cc(NS(C)(=O)=O)c(OC)cc1NC(=O)c1ccccc1	0%	-9%	3%	-2	6%	-6%
CCCn1c(SCN2C(=O)c3ccccc3C2=O)nc2cc(Cl)ccc2c1=O	x	16%	10µM*	4	u	6%
Cc1cccc(C(=O)NNC(=O)/C=C/C(=O)O)c1	0%	2%	14µM*	1	-10%	-4%
NC(=S)N/N=C/c1ccccc1OCc1cccc(Cl)c1	x	-21%[57.1 µM]	0.79µM*	-6	4µM*	3%[57.1 µM]
Cc1ccc(C)c(Cn2c(=O)n(CCc3ccccc3)c(=O)c3c(C)c(C)sc32)c1	x	18%	x	x	x	5%
COc1cc2oc(=O)c(CC(=O)N3CCCCC3)c(C)c2cc1OC	x	16µM*	x	x	x	782%
c1ccc(Cc2nc3ccccc3n2Cc2ccccc2)cc1	1%	-14%	u	7	18µM*	-14%
COc1ccc(-c2nc(CSCC(=O)N3CCN(c4ccc(OC)cc4)CC3)c(C)o2)cc1	x	-4%	x	x	x	-4%
Cc1sc2ncnc(NCC(C)(C)N3CCOCC3)c2c1C	-4%	5%[57.1 µM]	u	1	18µM*	8%[57.1 µM]
N#CC(c1ccccc1)(c1ncc(C(F)(F)F)cc1Cl)N1CCOCC1 (stereo not drawn)	2%	-10%	-3%	1	-9%	-5%
O=C(NCCSCc1c(F)cccc1Cl)Nc1ccccc1	-1%	28%	40%	1	27%	3%
O=C1ON=C(c2ccc(Cl)cc2)/C1=C/c1ccc(O)cc1	-11%	3.2µM*	-103%	16	u	2%[57.1 µM]
CC(C)(C)OC(=O)NCCCC[C@H](NC(=O)c1nc[nH]c1C(=O)NCc1ccccc1)C(=O)OC(C)(C)C	-1%	-12%	14µM*	-10	u	-16%
Clc1ccc(-c2csc3ncnc(Cl)c23)cc1	1%	-4%	11µM*	0	-29%	3%
Cc1cc(C)n(-c2nc3ccccc3c(=O)n2OCC#N)n1	x	11%	0.5µM*	3	1µM*	1%
Cc1cc(C)n(/N=C\c2c(O)ccc3ccccc23)c(=O)c1C(N)=O	1%	-3%	u	-32*	2%	-11%
CCOCc1cc(CN2CCN(c3ccccc3OC)CC2)c(O)c2ncccc12	x	-12%	x	x	x	4%
CCOc1ccccc1NC(=S)NC(=O)C1CC1	-4%	10%[57.1 µM]	u	x	0.71µM*	7%[57.1 µM]
SMILES	GALK inh	rTrxR1 inhibitor	RORgamma inh	FBPA coupling cs	VP16 counter	TrxR1 substrate
COc1cc(CCC(=O)OCC(=O)Nc2c(F)cccc2F)cc(OC)c1OC	0%	-12%	-3%	-2	22%	-5%
CCC(CC)c1nnc(NC(=O)c2cccc(S(=O)(=O)N3CCc4ccccc43)c2)s1	-1%	-4%	16µM*	x	u	2%[57.1 µM]
Cc1ccc(NC(=O)CC2Nc3cccc4cccc(c34)NC2=O)cc1 (stereo not drawn)	x	-25%	x	x	x	-3%
C=CCNC(=S)N/N=C/c1ccc(-c2cccc([N+](=O)[O-])c2)o1	-2%	7%	0.5µM*	6	2.5µM*	-1%
O=C(CCN1C(=O)c2ccccc2Sc2ncccc21)Nc1ccc(F)cc1	x	7.1µM*	x	x	x	-6%
Cc1ccc(CCNC(=O)CS(=O)Cc2nc(-c3ccccc3C)oc2C)cc1 (stereo not drawn)	x	-4%	x	x	x	-8%
CC(=O)c1ccc(NC(=O)COC(=O)Cc2ccsc2)cc1	x	15%	x	x	x	5%
CCn1c(C)nc2cc(NC(=O)Nc3cccc(C(C)=O)c3)ccc21	-5%	11%	16µM*	-1	14µM*	-3%
O=C(Cn1nnc(-c2ccccc2NC(=O)c2ccccc2)n1)Nc1ccc2c(c1)OCCO2	-2%	-5%	-19%	3	-25%	54%
CC(C)(C)C(=O)NC(=S)NNC(=O)c1sc2ccccc2c1Cl	0%	u	0.63µM*	0	0.56µM*	-7%
CCOCCn1c(CN2CCN(c3ccc(F)cc3)CC2)nc2c1c(=O)n(C)c(=O)n2C	3%	11%	-3%	0	u	5%
CC(C)c1ccc(NC(=O)C2C3C=CC4(CN(Cc5cccnc5)C(=O)C24)O3)cc1 (stereo not drawn)	-1%	14%	3%	1	20%	-3%
COc1cccc2[nH]c3c(N4CCN(Cc5ccc6c(c5)OCO6)CC4)ncnc3c12	2%	x	28%	0	-3%	x
Cc1cc(C)nc(NN=CC2=C(N3CCOCC3)/C(=C/c3ccc(Cl)cc3)CC2)n1	x	u	x	x	x	5%
Cc1cccc(C(=O)Nc2ccn(C)n2)c1	x	18%[57.1 µM]	x	x	x	10%[57.1 µM]
Cc1onc(-c2ccccc2Cl)c1C(=O)NCc1ccco1	7%	50µM*	24%	-2	10%	3%
C=Cc1ncc(OC)c2c1[nH]c1ccccc12	x	-17%[57.1 µM]	x	x	x	24%[57.1 µM]
CC(=O)Nc1ccccc1OCc1nnc(-c2ccccc2Cl)o1	-2%	9%[57.1 µM]	-8%	2	0%	-8%
O=C(Nc1ccc(OC(F)(F)F)cc1)C1CC(c2ccc(F)cc2)=NO1 (stereo not drawn)	0%	27%	-1%	1	-11%	2%
CC(Cl)C(=O)Nc1cc(C(F)(F)F)ccc1N1CCOCC1 (stereo not drawn)	-1%	12%[57.1 µM]	10%	1	4%	12%[57.1 µM]
O=C(CSC(=S)N1CCN(c2ccccc2)CC1)Nc1nc(-c2ccccc2)c(-c2ccccc2)o1	0%	18%[57.1 µM]	10µM*	2	-7%	-14%[57.1 µM]
CC(=O)C(Sc1nn(C)c(=S)s1)C(=O)Nc1ccccc1 (stereo not drawn)	-2%	22µM*	-15%	3	-15%	4%
CCn1c(-c2cc(-c3ccc(C)cc3)nc3ccccc23)n[nH]c1=S	0%	-13%	1.1µM*	-2	-19%	-2%
